# Results published in PubChem BioAssay (NCATS).
# Records with an inconclusive call do not appear. Values without a mark were called inactive. Active and inactive are the calls of the source. The call rests on the fitted dose curve; in most records, active means well fitted curve in the direction sought with a large enough effect; inconclusive means small, poorly fitted or top-dose-only effect, or another doubt; inactive means no such curve, though single readings can be large; an effect the other way counts as inactive or inconclusive.
# Experiments:
# [1] = BET inhibitor-based combinations targeting novel dependencies in MECOM-rearranged (r) AML: SET-2 cell line (AID 2202231); conditions: SET-2 AML cells viability, CellTiter-Glo luminescence, 48 h; viability: stronger effect = lower value, concentration not given here; further: nearly all actives have a fitted effect of over 35% in size;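 on viability: plate controls were DMSO treated cells for no effect and wells without cells for full effect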
# Procedure, shortened: (§1)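 AML cell lines seeded at 500 cells/well, treated with 11-point dose curves for 48 h. Viability by CellTiter-Glo luminescence, normalised to DMSO and empty wells; activity expressed as AUC and per-cell-line Z-transformed AUC.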
# [2] = BET inhibitor-based combinations targeting novel dependencies in MECOM-rearranged (r) AML: OCI-AML3 cell line (AID 2202232); conditions: Potency: OCI-AML3 viability; further: nearly all actives have a fitted effect of over 35% in size
# Procedure, shortened: as §1
# [3] = BET inhibitor-based combinations targeting novel dependencies in MECOM-rearranged (r) AML: MV-4-11 cell line (AID 2202233); further: nearly all actives have a fitted effect of over 45% in size
# Procedure, shortened: (§2)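 Cells at 500/well were exposed for 48 hr to MIPE v5.0 drugs as 11-point dose curves. Viability was read by CellTiter-Glo luminescence and normalized to DMSO and empty-well controls. Activity was expressed as AUC and per-cell-line Z-AUC.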
# [4] = BET inhibitor-based combinations targeting novel dependencies in MECOM-rearranged (r) AML: HNT-34 cell line (AID 2202234); further: nearly all actives have a fitted effect of over 35% in size
# Procedure, shortened: as §2
# [5] = BET inhibitor-based combinations targeting novel dependencies in MECOM-rearranged (r) AML: UCSD-AML1 cell line (AID 2202235); further: nearly all actives have a fitted effect of over 40% in size
# Procedure, shortened: as §2
# [6] = BET inhibitor-based combinations targeting novel dependencies in MECOM-rearranged (r) AML: AML-191 cell line (AID 2202236; further: nearly all actives have a fitted effect of over 35% in size)
# Procedure, shortened: as §1
# [7] = BET inhibitor-based combinations targeting novel dependencies in MECOM-rearranged (r) AML: AML-194 cell line (AID 2202237; further: nearly all actives have a fitted effect of over 40% in size)
# Procedure, shortened: as §1
# Potency means the concentration at half of the fitted maximal effect.
Structure (SMILES),viability [1] [%],Potency [2],Potency [3],Potency [4],Potency [5],Potency [6],Potency [7],Potency [1]
CC(=O)N[C@H]1[C@H](O[C@@H]2c3ccc(c(Cl)c3)Oc3cc4cc(c3O[C@@H]3O[C@H](CO)[C@@H](O)[C@H](O)[C@H]3NC(=O)CCCCCCCC(C)C)Oc3ccc(cc3Cl)C[C@H]3NC(=O)[C@H](N)c5ccc(O)c(c5)Oc5cc(O)cc(c5)[C@H](NC3=O)C(=O)N[C@H]4C(=O)N[C@H]3C(=O)N[C@@H]2C(=O)N[C@@H](C(=O)O)c2cc(O)cc(O[C@H]4O[C@H](CO)[C@@H](O)[C@H](O)[C@@H]4O)c2-c2cc3ccc2O)O[C@H](CO)[C@@H](O)[C@@H]1O,113,inactive,inactive,inactive,inactive,inactive,inactive,–
Cc1ncsc1-c1ccc([C@H](C)NC(=O)[C@@H]2C[C@@H](O)CN2C(=O)[C@@H](NC(=O)COCCCOCCNC(=O)C[C@@H]2N=C(c3ccc(Cl)cc3)c3c(sc(C)c3C)-n3c(C)nnc32)C(C)(C)C)cc1,–,9.3 nM (active),4.7 nM (active),29.5 nM (active),83.3 nM (active),209 nM (active),186 nM (active),3.72 µM (active)
CC(/C=C1\SC(=S)N(CC(=O)O)C1=O)=C\c1ccccc1,113,inactive,inactive,inactive,inactive,inactive,inactive,–
COC(=O)Nc1nc2ccc(C(=O)c3ccccc3)cc2[nH]1,–,590 nM (active),525 nM (active),263 nM (active),296 nM (active),263 nM (active),332 nM (active),0.833 µM (active)
COc1cc([C@@H]2c3cc4c(cc3[C@@H](O[C@@H]3O[C@@H]5CO[C@@H](c6cccs6)O[C@H]5[C@H](O)[C@H]3O)[C@H]3COC(=O)[C@H]23)OCO4)cc(OC)c1O,–,263 nM (active),46.8 nM (active),235 nM (active),132 nM (active),332 nM (active),372 nM (active),1.18 µM (active)
CC[C@@H](Oc1cccc(CN(CCCOc2ccc(OC)cc2)c2nc3ccccc3o2)c1)C(=O)O,110,inactive,inactive,inactive,inactive,inactive,inactive,–
CN1C(=O)[C@@H](NC(=O)c2n[nH]c(Cc3ccccc3)n2)COc2ccccc21,110,inactive,inactive,inactive,inactive,inactive,inactive,–
CO[C@H]1/C=C\C=C(\C)C(=O)NC2=CC(=O)C(NCCN(C)C)=C(C[C@@H](C)C[C@H](OC)[C@H](O)[C@@H](C)/C=C(/C)[C@@H]1OC(N)=O)C2=O,–,118 nM (active),29.5 nM (active),417 nM (active),296 nM (active),1050 nM (active),662 nM (active),2.95 µM (active)
Nc1ccn([C@@H]2O[C@H](CO)[C@@H](O)C2O)c(=O)n1 (stereo partly drawn),–,3320 nM (active),833 nM (active),74.2 nM (active),29.5 nM (active),74.2 nM (active),52.5 nM (active),0.332 µM (active)
CC[C@H]1OC(=O)[C@H](C)[C@@H](O[C@H]2C[C@@](C)(OC)[C@@H](O)[C@H](C)O2)[C@H](C)[C@@H](O[C@@H]2O[C@H](C)C[C@H](N(C)C)[C@H]2O)[C@](C)(O)C[C@@H](C)C(=O)[C@H](C)[C@@H](O)[C@]1(C)O,113,inactive,inactive,inactive,inactive,inactive,inactive,–
CC[C@@]1(O)C(=O)OCc2c1cc1n(c2=O)Cc2c-1nc1ccccc1c2CCNC(C)C,–,4.7 nM (active),4.2 nM (active),3.7 nM (active),7.4 nM (active),11.8 nM (active),13.2 nM (active),0.0166 µM (active)
N#Cc1ccc(C(c2ccc(C#N)cc2)n2cncn2)cc1,96.2,inactive,inactive,inactive,inactive,inactive,inactive,–
C=C1C(=O)O[C@@H]2[C@H]3O[C@]3(C)CC/C=C(\C)CC[C@@H]12,–,6610 nM (active),5250 nM (active),7420 nM (active),10500 nM (active),9340 nM (active),11800 nM (active),11.8 µM (active)
CCC[C@@H]1C[C@@H](C(=O)N[C@@H]([C@H]2O[C@H](SC)[C@H](O)[C@@H](O)[C@H]2O)[C@H](C)Cl)N(C)C1,110,inactive,inactive,inactive,inactive,inactive,inactive,–
